# Measurements taken from PubChem BioAssay AID1159580 (chemical genetic matrix, 2015).
# Where “and” joins values, the source holds several entries; their conditions need not be identical. Equal values may be shown once. About 2,000 (36%) of roughly 5,500 compounds were called active. Roughly 18% stayed inconclusive and do not appear here. Cut-off read from the data, not from the text of the source: active = normalized growth mostly below about 0.91 (no sharp cut-off); inconclusive = no clear call, values can overlap the other calls; inactive = mostly above about 0.92. This is one part of the list.
# Test: chemical genetic growth profiling, strain panel (AID 1159580);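 note: tested at 20 µM; growth read once vehicle control cultures reached saturation at 30 °C; 1 = growth at the plate median or of vehicle wells; lower values mean less growth of the strain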
# Conditions: S. cerevisiae deletion strains, growth OD
structure (smiles),measurement,setting,value
Cc1cc(/C=C/c2ccc3cc(N(C)C)ccc3[n+]2C)c(C)n1-c1ccccc1,normalized growth,"locus YAL013W, strain DEP1, stronger effect = lower value",0.987 (inactive)
same,normalized growth,"locus YAL021C, strain ccr4, stronger effect = lower value",0.507 (active)
same,normalized growth,"locus YAL026C, strain drs2, stronger effect = lower value",0.924 (inactive)
same,normalized growth,"locus YAL030W, strain snc1, stronger effect = lower value",0.954 (inactive)
same,normalized growth,"locus YBL061C, strain skt5, stronger effect = lower value",0.927 (inactive)
same,normalized growth,"locus YBR009C, strain hhf1, stronger effect = lower value",0.922 (inactive)
same,normalized growth,"locus YBR021W, strain FUR4, stronger effect = lower value",0.668 (active)
same,normalized growth,"locus YBR023C, strain chs3, stronger effect = lower value",0.96 (inactive)
same,normalized growth,"locus YBR171W, strain sec66, stronger effect = lower value",1.04 (inactive)
same,normalized growth,"locus YBR229C, strain ROT2, stronger effect = lower value",1 (inactive)
same,normalized growth,"locus YBR231C, strain swc5, stronger effect = lower value",0.74 (active)
same,normalized growth,"locus YBR279W, strain paf1, stronger effect = lower value",0.882 (active)
same,normalized growth,"locus YCL011C, strain gbp2, stronger effect = lower value",0.837 (active)
same,normalized growth,"locus YCL016C, strain dcc1, stronger effect = lower value",0.912 (active)
same,normalized growth,"locus YCL029C, strain bik1, stronger effect = lower value",0.998 (inactive)
same,normalized growth,"locus YCL061C, strain MRC1, stronger effect = lower value",0.93 (inactive)
same,normalized growth,"locus YCL069W, strain vba3, stronger effect = lower value",0.995 (inactive)
same,normalized growth,"locus YCR088W, strain abp1, stronger effect = lower value",0.978 (inactive)
same,normalized growth,"locus YDL005C, strain med2, stronger effect = lower value",1.03 (inactive)
same,normalized growth,"locus YDL035C, strain GPR1, stronger effect = lower value",0.525 (active)
same,normalized growth,"locus YDL040C, strain nat1, stronger effect = lower value",1 (inactive)
same,normalized growth,"locus YDL074C, strain BRE1, stronger effect = lower value",0.653 (active)
same,normalized growth,"locus YDL101C, strain DUN1, stronger effect = lower value",0.744 (active)
same,normalized growth,"locus YDL134C, strain PPH21, stronger effect = lower value",0.615 (active)
same,normalized growth,"locus YDL185W, strain tfp1, stronger effect = lower value",1 (inactive)
same,normalized growth,"locus YDL192W, strain arf1, stronger effect = lower value",0.987 (inactive)
same,normalized growth,"locus YDR001C, strain nth1, stronger effect = lower value",1.01 (inactive)
same,normalized growth,"locus YDR069C, strain doa4, stronger effect = lower value",0.989 (inactive)
same,normalized growth,"locus YDR101C, strain arx1, stronger effect = lower value",0.986 (inactive)
same,normalized growth,"locus YDR137W, strain rgp1, stronger effect = lower value",0.834 (active)
same,normalized growth,"locus YDR159W, strain sac3, stronger effect = lower value",1.04 (inactive)
same,normalized growth,"locus YDR162C, strain NBP2, stronger effect = lower value",0.232 (active)
same,normalized growth,"locus YDR195W, strain ref2",1.25 [resistant] (active)
same,normalized growth,"locus YDR297W, strain sur2, stronger effect = lower value",0.961 (inactive)
same,normalized growth,"locus YDR318W, strain mcm21, stronger effect = lower value",0.946 (inactive)
same,normalized growth,"locus YDR334W, strain swr1, stronger effect = lower value",0.843 (active)
same,normalized growth,"locus YDR335W, strain msn5, stronger effect = lower value",0.953 (inactive)
same,normalized growth,"locus YDR388W, stronger effect = lower value",0.989 (inactive)
same,normalized growth,"locus YDR392W, strain spt3, stronger effect = lower value",0.782 (inactive)
same,normalized growth,"locus YDR502C, strain sam2, stronger effect = lower value",0.943 (inactive)
same,normalized growth,"locus YEL003W, strain gim4, stronger effect = lower value",0.949 (inactive)
same,normalized growth,"locus YEL037C, strain rad23, stronger effect = lower value",0.915 (active)
same,normalized growth,"locus YEL061C, strain CIN8 (second series), stronger effect = lower value",1 (inactive)
same,normalized growth,"locus YEL061C, strain CIN8, stronger effect = lower value",0.879 (active)
same,normalized growth,"locus YER015W, strain faa2, stronger effect = lower value",0.736 (active)
same,normalized growth,"locus YER016W, strain bim1, stronger effect = lower value",0.992 (inactive)
same,normalized growth,"locus YER110C, stronger effect = lower value",1.02 (inactive)
same,normalized growth,"locus YER111C, strain swi4, stronger effect = lower value",1.05 (inactive)
same,normalized growth,"locus YER155C, strain BEM2 (second series), stronger effect = lower value",0.727 (active)
same,normalized growth,"locus YER155C, strain BEM2, stronger effect = lower value",1.03 (inactive)
same,normalized growth,"locus YER167W, strain BCK2, stronger effect = lower value",0.825 (active)
same,normalized growth,"locus YFR010W, strain ubp6, stronger effect = lower value",0.989 (inactive)
same,normalized growth,"locus YGL078C, strain dbp3, stronger effect = lower value",1.02 (inactive)
same,normalized growth,"locus YGL086W, strain mad1, stronger effect = lower value",0.889 (active)
same,normalized growth,"locus YGL167C, strain pmr1, stronger effect = lower value",1.01 (inactive)
same,normalized growth,"locus YGL173C, strain kem1, stronger effect = lower value",0.974 (inactive)
same,normalized growth,"locus YGL227W, strain vid30, stronger effect = lower value",1.04 (inactive)
same,normalized growth,"locus YGL240W, strain doc1, stronger effect = lower value",0.962 (inactive)
same,normalized growth,"locus YGL248W, strain PDE1, stronger effect = lower value",0.65 (active)
same,normalized growth,"locus YGL253W, strain hxk2, stronger effect = lower value",0.684 (active)
same,normalized growth,"locus YGR078C, strain PAC10, stronger effect = lower value",0.776 (active)
same,normalized growth,"locus YGR135W, strain pre9, stronger effect = lower value",0.808 (active)
same,normalized growth,"locus YGR252W, strain gcn5, stronger effect = lower value",0.606 (active)
same,normalized growth,"locus YHR013C, strain ard1, stronger effect = lower value",0.662 (active)
same,normalized growth,"locus YHR027C, strain rpn1, stronger effect = lower value",0.83 (active)
same,normalized growth,"locus YHR030C, strain SLT2, stronger effect = lower value",0.815 (active) and 1.02 (inactive)
same,normalized growth,"locus YHR079C, strain IRE1 (second series), stronger effect = lower value",1 (inactive)
same,normalized growth,"locus YHR079C, strain IRE1, stronger effect = lower value",1.04 (inactive)
same,normalized growth,"locus YHR094C, strain hxt1, stronger effect = lower value",1.01 (inactive)
same,normalized growth,"locus YHR129C, strain ARP1, stronger effect = lower value",0.904 (active)
same,normalized growth,"locus YHR142W, strain chs7, stronger effect = lower value",1 (inactive)
same,normalized growth,"locus YHR200W, strain rpn10, stronger effect = lower value",0.857 (active)
same,normalized growth,"locus YIL066C, strain RNR3, stronger effect = lower value",0.87 (inactive)
same,normalized growth,"locus YIL073C, strain SPO22, stronger effect = lower value",0.278 (active)
same,normalized growth,"locus YIL125W, strain kgd1, stronger effect = lower value",1.03 (inactive)
same,normalized growth,"locus YIR030C, strain dcg1, stronger effect = lower value",1 (inactive)
same,normalized growth,"locus YJL092W, strain hpr5, stronger effect = lower value",0.893 (active)
same,normalized growth,"locus YJL095W, strain BCK1 (second series), stronger effect = lower value",1.01 (inactive)
same,normalized growth,"locus YJL095W, strain BCK1, stronger effect = lower value",0.876 (inactive) and 1.02 (inactive)
same,normalized growth,"locus YJL115W, strain asf1, stronger effect = lower value",1.01 (inactive)
same,normalized growth,"locus YJL129C, strain trk1, stronger effect = lower value",0.373 (active)
same,normalized growth,"locus YJL134W, strain LCB3, stronger effect = lower value",1 (inactive)
same,normalized growth,"locus YJL154C, strain vps35, stronger effect = lower value",1.01 (inactive)
same,normalized growth,"locus YJL164C, strain tpk1, stronger effect = lower value",0.92 (inactive)
same,normalized growth,"locus YJL166W, strain qcr8, stronger effect = lower value",0.955 (inactive)
same,normalized growth,"locus YJL168C, strain set2, stronger effect = lower value",0.984 (inactive)
same,normalized growth,"locus YJL187C, strain SWE1 (second series), stronger effect = lower value",0.88 (inactive)
same,normalized growth,"locus YJR043C, strain POL32, stronger effect = lower value",0.651 (active)
